The nature of assay [1]: antimalarial activity against Dd2 strain (AID 2302;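 active = growth inhibition above 50% at the single 2 µM test dose, taken to imply half-maximal potency below 2 µM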;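 note: 0% = DMSO untreated growth and 100% = chloroquine plus artemisinin killed control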). The note with it: P. falciparum Dd2 in RBCs, LDH growth readout, 72 h; at 2 µM; hits give high values.
Assay [2] can be described thus: HepG2 cytotoxicity, primary screen, cytotoxicity control for P. falciparum antimalarial project, cell-based, ATP luminescence (AID 2303;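 active = inhibition above 50%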;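 note: 0% = DMSO wells and 100% = digitonin-killed cells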). The note with it: HepG2 viability, 24-48 h, at 10 µM, hits give high values.
Assay [3] has as its target L-lactate dehydrogenase (Plasmodium falciparum (isolate CDC / Honduras)) (UniProt Q27743). Nature of the assay: PfLDH activity inhibition – cell lysate, 3D7 strain, counter-screen for P. falciparum growth inhibition project (AID 2304).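 Note: 0% = vehicle and 100% = reference inhibitor.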 The note with it: P. falciparum 3D7 crude extract, LDH APAD/NBT absorbance; at 2 µM; hits give high values. A general note: A counterscreen serves to expose hits that act by an unwanted route or on another target.

The nature of assay [4]: inhibition of 3D7 malaria parasite growth – strain 3D7 (AID 2306).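 Note: 0% = DMSO wells and 100% = chloroquine plus artemisinin control wells.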 The note with it: P. falciparum 3D7 erythrocytic growth, LDH absorbance, 72 h; at 2 µM; hits give high values.
Assay [5] has as its target Calcium-dependent protein kinase 1 (Plasmodium falciparum (isolate 3D7)) (UniProt P62344). Nature of the assay: PfCDPK1 kinase inhibitors, biochemical, TCAMS library (AID 1159585; cut-off not given, nearly all actives have IC50 up to about 0.98 µM;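 note: inhibitors leave more ATP so luminescence rises with inhibition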). The note with it: recombinant PfCDPK1, Kinase-Glo ATP depletion luminescence. Background: In Kinase-Glo more light means more ATP remaining.
Assay [6] deals with Plasmodium falciparum protein kinase 6 (PK6, PF3D7_1337100) (UniProt Q8IDW1). Nature of the assay: PfPK6 kinase inhibitors, biochemical, TCAMS library (AID 1159586). The conditions noted are these: recombinant PfPK6, Kinase-Glo ATP depletion luminescence.
Assay [7] addresses Protein kinase 7 (PK7), Plasmodium falciparum 3D7 (PF3D7_0213400) (UniProt Q7YTF7). Nature of the assay: inhibition of Plasmodium PK7 catalytic activity – biochemical, TCAMS antimalarial set, Kinase-Glo luminescence (AID 1159587). The conditions noted are these: recombinant PfPK7, Kinase-Glo ATP depletion luminescence.
For assay [8], the target named is Calcium-dependent protein kinase 4 (Plasmodium falciparum (isolate 3D7)) (UniProt Q8IBS5). Description: PfCDPK4 kinase inhibitors, biochemical, TCAMS library (AID 1159588; cut-off not given, nearly all actives have IC50 up to about 0.91 µM). The conditions noted are these: recombinant PfCDPK4, Kinase-Glo ATP depletion luminescence.

A number with no mark means an inactive call. For some of these results: Entries with a potency or affinity are not part of this list. Active and inactive are the calls of the source. Unless noted, the rule behind the calls is not given here.

Sequence of Plasmodium falciparum protein kinase 6 (PK6, PF3D7_1337100) (Q8IDW1 1-305): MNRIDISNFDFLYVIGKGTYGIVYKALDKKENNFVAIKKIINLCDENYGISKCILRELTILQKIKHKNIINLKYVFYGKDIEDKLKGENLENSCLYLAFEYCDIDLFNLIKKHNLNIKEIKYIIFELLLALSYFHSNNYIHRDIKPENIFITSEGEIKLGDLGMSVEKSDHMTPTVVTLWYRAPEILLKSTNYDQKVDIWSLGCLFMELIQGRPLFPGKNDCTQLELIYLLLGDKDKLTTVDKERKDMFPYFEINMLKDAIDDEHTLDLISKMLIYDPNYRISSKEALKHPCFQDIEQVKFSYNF
Sequence of Calcium-dependent protein kinase 1 (Plasmodium falciparum (isolate 3D7)) (P62344 whole entry, looked up): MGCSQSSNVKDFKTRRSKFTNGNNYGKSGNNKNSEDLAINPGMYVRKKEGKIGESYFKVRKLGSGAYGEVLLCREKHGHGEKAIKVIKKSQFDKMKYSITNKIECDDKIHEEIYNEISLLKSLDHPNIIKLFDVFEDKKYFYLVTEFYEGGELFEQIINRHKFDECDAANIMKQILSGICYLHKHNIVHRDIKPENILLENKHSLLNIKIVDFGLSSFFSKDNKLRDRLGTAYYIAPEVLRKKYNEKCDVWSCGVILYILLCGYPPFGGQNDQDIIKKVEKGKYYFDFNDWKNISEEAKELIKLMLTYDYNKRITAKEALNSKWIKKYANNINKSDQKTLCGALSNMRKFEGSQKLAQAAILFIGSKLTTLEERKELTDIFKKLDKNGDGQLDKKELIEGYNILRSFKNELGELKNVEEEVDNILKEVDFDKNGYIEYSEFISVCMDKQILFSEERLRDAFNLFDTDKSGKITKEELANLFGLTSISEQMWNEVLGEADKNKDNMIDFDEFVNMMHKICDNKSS
Sequence of Protein kinase 7 (PK7), Plasmodium falciparum 3D7 (PF3D7_0213400) (Q7YTF7 1-343): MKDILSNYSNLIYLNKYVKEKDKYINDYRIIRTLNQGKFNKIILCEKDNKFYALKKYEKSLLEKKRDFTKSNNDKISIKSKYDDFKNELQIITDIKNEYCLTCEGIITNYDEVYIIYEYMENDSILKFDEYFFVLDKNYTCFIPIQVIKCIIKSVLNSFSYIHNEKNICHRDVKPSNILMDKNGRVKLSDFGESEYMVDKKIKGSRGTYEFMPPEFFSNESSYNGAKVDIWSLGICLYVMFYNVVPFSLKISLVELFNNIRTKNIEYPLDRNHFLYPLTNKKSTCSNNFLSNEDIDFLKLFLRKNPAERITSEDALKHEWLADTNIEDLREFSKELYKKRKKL
Sequence of Calcium-dependent protein kinase 4 (Plasmodium falciparum (isolate 3D7)) (Q8IBS5 whole entry, looked up): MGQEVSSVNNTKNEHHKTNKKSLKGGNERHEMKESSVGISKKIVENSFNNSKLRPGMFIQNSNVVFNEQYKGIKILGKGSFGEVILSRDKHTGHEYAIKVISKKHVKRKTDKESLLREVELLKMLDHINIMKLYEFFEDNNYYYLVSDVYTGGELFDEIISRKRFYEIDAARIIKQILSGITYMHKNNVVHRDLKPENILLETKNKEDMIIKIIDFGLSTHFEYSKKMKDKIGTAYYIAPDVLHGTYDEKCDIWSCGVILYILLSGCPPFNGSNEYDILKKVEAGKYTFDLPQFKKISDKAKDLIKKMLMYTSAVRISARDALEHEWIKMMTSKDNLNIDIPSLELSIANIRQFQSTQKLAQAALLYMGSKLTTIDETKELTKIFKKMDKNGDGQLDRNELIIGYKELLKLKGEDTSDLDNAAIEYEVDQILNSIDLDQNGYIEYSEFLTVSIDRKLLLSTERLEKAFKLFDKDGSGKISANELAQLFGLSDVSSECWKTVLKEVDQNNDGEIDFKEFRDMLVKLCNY
Sequence of L-lactate dehydrogenase (Plasmodium falciparum (isolate CDC / Honduras)) (Q27743 whole entry, looked up): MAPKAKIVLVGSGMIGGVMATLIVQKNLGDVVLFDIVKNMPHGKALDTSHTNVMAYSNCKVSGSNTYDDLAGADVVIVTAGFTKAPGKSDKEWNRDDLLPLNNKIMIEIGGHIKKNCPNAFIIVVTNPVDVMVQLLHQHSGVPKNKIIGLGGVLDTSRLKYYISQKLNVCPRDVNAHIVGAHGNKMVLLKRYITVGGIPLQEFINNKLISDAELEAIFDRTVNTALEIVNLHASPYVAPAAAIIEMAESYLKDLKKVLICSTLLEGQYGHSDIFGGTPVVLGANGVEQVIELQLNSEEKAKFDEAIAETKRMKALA

Broadly, the inhibition is the relative decrease from the control value, in per cent. On to `CCC(C)CN1C(=O)C(c2ccccc2)(c2ccccc2)N=C1N` (stereo not given), for which the growth inhibition in assay [1] is 79% (active); in assay [4] it was 98% (active). Also, the values for the inhibition in assay [2] and in assay [3] were 11% and 4%, respectively. The outcome in assay [5], in assay [6], in assay [7] and in assay [8] was inactive.

Take `CC(C)(C(=O)NCCC1CCN(CCCCCNC(=O)/C=C/c2ccc(Cl)c(Cl)c2)CC1)c1ccc(Cl)cc1`: the results for the growth inhibition in assay [1] and in assay [4] were 33% and 89% (active), respectively. The inhibition is 92% (active) in assay [2] and -2% in assay [3]. Also, the result in assay [5], in assay [6], in assay [7] and in assay [8] was inactive.

In the case of `Cc1oc(-c2ccc(Cl)cc2)cc1C(=O)NCCC1CCN(CCCCCNC(=O)/C=C/c2ccc(Cl)c(Cl)c2)CC1`, the figures for the growth inhibition in assay [1] and in assay [4] were 88% (active) and 100% (active), respectively. In addition, the results for the inhibition in assay [2] and in assay [3] were 100% (active) and -4%, respectively. In addition, the outcome in assay [5], in assay [6], in assay [7] and in assay [8] was inactive.

Regarding `COC(=O)c1ccc(CC(C)NCC(O)c2ccc(C(O)CNC(C)Cc3ccc(C(=O)OC)cc3)cc2)cc1` (stereo not given), the growth inhibition in assay [1] was 13%; in assay [4] it was 88% (active). The inhibition is 24% in assay [2] and 1% in assay [3]. The result in assay [5], in assay [6], in assay [7] and in assay [8] was inactive.

As to `Cc1cccc(C(=O)Nc2ccnc(N(C)CCCN(C)Cc3cccc(C#N)c3)c2)c1`, the growth inhibition is 12% in assay [1] and 92% (active) in assay [4]. For the same compound, the inhibition in assay [2] is 1%; in assay [3], -2%. Also, the outcome in assay [5], in assay [6], in assay [7] and in assay [8] was inactive.

For the compound `CCCCCCCCCCS(=O)(=O)N[C@H](COCc1cccc(Oc2ccccc2)c1)COP(=O)(O)OC`, the growth inhibition was -3% in assay [1] and 87% (active) in assay [4]. In addition, the inhibition is -1% in assay [2] and -8% in assay [3]. Moreover, the result in assay [5], in assay [6], in assay [7] and in assay [8] was inactive.

Regarding `Cc1ccc2nc(C)cc(NN=Cc3cccc([N+](=O)[O-])c3)c2c1`, the values for the growth inhibition in assay [1] and in assay [4] were 99% (active) and 102% (active), respectively. Besides, the inhibition in assay [2] is 0%; in assay [3], 1%. Further, the result in assay [5], in assay [6], in assay [7] and in assay [8] was inactive.

For `COC(=O)c1ccc2nc(-c3ccc(/C=C/C(=O)NCc4ccc(Cl)c(Cl)c4)cc3)[nH]c2c1`, the results for the growth inhibition in assay [1] and in assay [4] were 3% and 81% (active), respectively. Also, the inhibition is 13% in assay [2] and -3% in assay [3]. Also, the result in assay [5], in assay [6], in assay [7] and in assay [8] was inactive.

As to `N#Cc1cccc(C(=O)Nc2ccc(-c3cccc(CN4CCC(O)CC4)c3)cc2)c1`, the growth inhibition in assay [1] was 68% (active); in assay [4] it was 100% (active). Further, the inhibition was 33% in assay [2] and 7% in assay [3]. In addition, the result in assay [5], in assay [6], in assay [7] and in assay [8] was inactive.

Turning to `N#Cc1ccc(N2CCN(Cc3cccc(-c4ccc(-c5nc6ccc(C(F)(F)F)cc6[nH]5)cc4)c3)CC2)nc1`, the growth inhibition was 81% (active) in assay [1] and 101% (active) in assay [4]. Besides, the inhibition in assay [2] is 39%; in assay [3] it was -1%. The result in assay [5], in assay [6], in assay [7] and in assay [8] was inactive.

In the case of `N#Cc1cc(C(=O)c2cc(Cl)ccc2O)cn(-c2cccc(C(F)(F)F)c2)c1=O`, the growth inhibition in assay [1] was 7%; in assay [4], 87% (active). For the same compound, the inhibition in assay [2] was -1%; in assay [3], -2%. Moreover, the outcome in assay [5], in assay [6], in assay [7] and in assay [8] was inactive.

For the compound `Cc1cc(=O)[nH]c(-n2nc(C)cc2NC(=O)C2(c3ccc(Cl)cc3)CCCC2)n1`, the growth inhibition was 97% (active) in assay [1] and 96% (active) in assay [4]. Besides, the inhibition was 30% in assay [2] and 5% in assay [3]. Also, the outcome in assay [5], in assay [6], in assay [7] and in assay [8] was inactive.

Regarding `COc1ccc(N(C)Cc2cnc3nc(N)nc(N)c3n2)cc1`, the growth inhibition in assay [1] was -1%; in assay [4], 98% (active). Also, the values for the inhibition in assay [2] and in assay [3] were 15% and 1%, respectively. For the same compound, the result in assay [5], in assay [6], in assay [7] and in assay [8] was inactive.

As to `O=C(Nc1ccc(-c2ccc(-c3nc4ccc(C(F)(F)F)cc4[nH]3)s2)cc1)c1ccoc1`, the growth inhibition in assay [1] was 54% (active); in assay [4], 94% (active). In addition, the inhibition in assay [2] is 9%; in assay [3] it was 3%. Further, the result in assay [5], in assay [6], in assay [7] and in assay [8] was inactive.

Consider `CC(C)CC(C)NC(=O)C1Cc2c([nH]c3cc(Cl)ccc23)C2(CCN(CCc3ccccc3)CC2)N1` (stereo not given), for which the growth inhibition in assay [1] is 65% (active); in assay [4], 95% (active). Further, the inhibition was 15% in assay [2] and -1% in assay [3]. Besides, the result in assay [5], in assay [6], in assay [7] and in assay [8] was inactive.

As for `CS(=O)(=O)NCCCNCc1ccc(-c2ccc(-c3nc4ccc(F)cc4[nH]3)cc2)cc1`, the growth inhibition in assay [1] was 97% (active); in assay [4], 100% (active). Besides, the inhibition is 17% in assay [2] and -1% in assay [3]. Also, the outcome in assay [5], in assay [6], in assay [7] and in assay [8] was inactive.

For `CN(C)CCCn1cncc1-c1ccc2ncnc(Nc3ccc4c(cnn4Cc4ccccc4)c3)c2c1`, the growth inhibition in assay [1] is 77% (active); in assay [4], 101% (active). In addition, the inhibition in assay [2] was 17%; in assay [3] it was -2%. In addition, the outcome in assay [5], in assay [6], in assay [7] and in assay [8] was inactive.

Consider `CC(NC(=O)c1ccc(O)c(-c2ccc(Cl)c(Cl)c2)c1)C(=O)NCCN1CCCCC1` (stereo not given), for which the growth inhibition in assay [1] is 3%; in assay [4], 97% (active). The inhibition was -2% in assay [2] and 2% in assay [3]. Besides, the outcome in assay [5], in assay [6], in assay [7] and in assay [8] was inactive.

`FC(F)(F)c1cccc(CCNc2nccc(NCc3ccccc3Cl)n2)c1`: the growth inhibition was 38% in assay [1] and 89% (active) in assay [4]. Besides, the values for the inhibition in assay [2] and in assay [3] were 31% and 1%, respectively. Also, the result in assay [5], in assay [6], in assay [7] and in assay [8] was inactive.

`COC(=O)c1c(C#N)c(OC)cc(O)c1CSC[C@H](Nc1nc(-c2ccc([N+](=O)[O-])cc2)cs1)C(=O)NCCN1CCCCC1`: the growth inhibition in assay [1] is 88% (active); in assay [4], 85% (active). Further, the inhibition in assay [2] is 5%; in assay [3], -2%. The result in assay [5], in assay [6], in assay [7] and in assay [8] was inactive.
